In PubChem BioAssay AID1445 (SRMLSC, 2008):
Among all 220,000 compounds or so, about 910 (0.41%) were called active.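 Rule for the calls: active = primary inhibition above the hit cutoff, then over 50% inhibition at one or more dose response concentrations (cut at about 23% in these data, passing the limit was not always enough); inconclusive = conflicting primary data, or primary hits not chosen for dose response; inactive = low primary inhibition, or under 50% at every dose.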 The list comes from a sample in which actives are over-represented; it also holds similar structures and randomly drawn compounds. Potency and affinity values are given separately.

Target: Aminopeptidase N (Plasmodium falciparum (isolate 3D7)) (UniProt O96935)
Assay: malaria alanyl aminopeptidase activity blockers – biochemical, fluorogenic H-Leu-NHMec substrate, 1536-well (AID 1445);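 note: plate controls were DMSO full reaction for no effect and no enzyme background for full effect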
Details: recombinant M1AAP, H-Leu-NHMec fluorogenic kinetic assay; at 30 µM, active compounds read high unless noted

Sequence of Aminopeptidase N (Plasmodium falciparum (isolate 3D7)) (O96935 whole entry, looked up): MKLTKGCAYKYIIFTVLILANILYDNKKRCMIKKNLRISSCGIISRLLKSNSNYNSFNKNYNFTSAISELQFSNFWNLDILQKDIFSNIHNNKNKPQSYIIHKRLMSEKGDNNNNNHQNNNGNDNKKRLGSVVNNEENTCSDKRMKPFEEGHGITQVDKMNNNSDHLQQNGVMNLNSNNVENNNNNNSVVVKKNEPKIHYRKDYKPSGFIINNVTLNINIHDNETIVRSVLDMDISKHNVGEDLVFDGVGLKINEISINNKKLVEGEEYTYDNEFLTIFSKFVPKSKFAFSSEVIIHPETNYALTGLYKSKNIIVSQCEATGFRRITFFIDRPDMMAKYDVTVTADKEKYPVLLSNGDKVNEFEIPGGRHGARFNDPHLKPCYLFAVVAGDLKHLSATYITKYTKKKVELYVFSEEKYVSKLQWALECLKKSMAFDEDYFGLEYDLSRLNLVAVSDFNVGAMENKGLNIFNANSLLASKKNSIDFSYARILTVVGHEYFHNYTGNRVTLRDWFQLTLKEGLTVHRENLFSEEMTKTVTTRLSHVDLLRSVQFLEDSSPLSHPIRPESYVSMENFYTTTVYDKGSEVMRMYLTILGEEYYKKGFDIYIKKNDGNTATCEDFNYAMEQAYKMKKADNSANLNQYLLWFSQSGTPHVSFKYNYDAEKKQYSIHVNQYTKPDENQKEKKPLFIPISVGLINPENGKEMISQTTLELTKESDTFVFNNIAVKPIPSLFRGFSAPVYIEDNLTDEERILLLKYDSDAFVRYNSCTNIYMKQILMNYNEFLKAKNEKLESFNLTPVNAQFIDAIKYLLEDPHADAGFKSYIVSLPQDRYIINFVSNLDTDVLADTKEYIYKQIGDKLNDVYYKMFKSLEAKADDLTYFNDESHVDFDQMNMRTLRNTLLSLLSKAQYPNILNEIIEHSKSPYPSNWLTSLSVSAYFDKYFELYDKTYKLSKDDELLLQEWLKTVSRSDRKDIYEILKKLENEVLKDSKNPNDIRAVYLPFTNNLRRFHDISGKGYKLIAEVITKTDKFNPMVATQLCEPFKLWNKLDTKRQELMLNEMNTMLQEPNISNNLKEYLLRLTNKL

Row | SMILES | inhibition
1 | Cn1cnnc1Sc1ccc(C(=O)OCC(=O)Nc2cc(Cl)cc(Cl)c2)cc1[N+](=O)[O-] | 3.75% (inactive)
2 | COc1ccccc1C(=O)NN1C(=O)/C(=C/c2cccn2C)SC1=S | 15.2% (inactive)
3 | COc1ccc2ccccc2c1/C=N/O | 6.62% (inactive)
4 | COc1cccc(C(=O)OCC(=O)c2c[nH]c3ccccc23)c1O | 6.87% (inactive)
5 | COc1ccc(/C=C2\SC(=O)N(CCC(=O)Nc3ccccc3)C2=O)cc1OC | 7.25% (inactive)
6 | N#Cc1c(NC(=O)CCN2C(=O)c3ccccc3C2=O)oc(-c2ccccc2)c1-c1ccccc1 | 5.82% (inactive)
7 | CCCn1c(C)cc(/C=C(\C#N)C(=O)OCC(=O)NC(=O)NCC)c1C | 8.1% (inactive)
8 | O=C(NC(Cc1ccccc1)C(=O)O)c1ccc(S(=O)(=O)N2CCOCC2)cc1 (centres undefined) | -4.36% (inactive)
9 | CC(C)(C)NS(=O)(=O)c1ccc(CCC(=O)NCc2ccc3c(c2)OCO3)cc1 | 18.7% (inactive)
10 | CCOC(=O)c1c(N2C(=O)Nc3ccccc3N2O)sc2c1CCCC2 | 4.01% (inactive)
11 | COc1ccc(N/N=C(\C=N\O)C(=O)c2ccc(OC)cc2)cc1 | 24.1% (active)
12 | CCOc1cc(CNc2ccc(O)cc2)cc(Br)c1OCc1ccccc1F | 25.5% (active)
13 | C/C(=N/N1CCN(c2ccccn2)CC1)c1ccc([N+](=O)[O-])cc1 | -1.3% (inactive)
14 | C=CCn1c(=O)/c(=C/c2ccc(F)cc2)s/c1=C(\C#N)c1nnc2n1CCCCC2 | 20.7% (inactive)
15 | COc1ccccc1-n1c(C)cc(/C=C2/C(=N)N3C(=NC2=O)SN=C3S(C)(=O)=O)c1C | 17.9% (inactive)
16 | O=C(CCc1nc(-c2ccccc2F)no1)NCc1ccco1 | 8.13% (inactive)
17 | COc1cc(C(N)=O)cc(Br)c1OC | 23.4% (active)
18 | COc1ccc(O)c(C2NC(CC(C)C)(C(=O)O)C3C(=O)N(Cc4ccccc4)C(=O)C23)c1 (centres undefined) | 13.5% (inactive)
19 | O=C1NC(=S)N/C1=C/c1cccc([N+](=O)[O-])c1 | 1.79% (inactive)
20 | O=C(NC1CCCCC1)c1ccc(CNc2ccccc2)o1 | 3.72% (inactive)
21 | O=S(=O)(c1ccc(Cl)cc1)N(CCCN1CCOCC1)Cc1cccs1 | 2.6% (inactive)
22 | Cc1ccc(S(=O)(=O)Nc2cccc(-c3cn4ccsc4n3)c2)cc1 | 7.08% (inactive)
23 | CC12COC3(C(=O)NCCc4ccccc4)CC1CCC32C (centres undefined) | 3.11% (inactive)
24 | COc1ccccc1N1CCN(C(=O)CSc2ccccc2)CC1 | -1.68% (inactive)
25 | O=C1NC(c2ccccc2)=C(c2ccccc2)C1=O | 18.7% (inactive)
26 | Cc1ccc(S(=O)(=O)c2nc(NN(C)C)sc2Cl)cc1 | 2.25% (inactive)
27 | COc1ccc(N=CC2=C(O)CC(C)(C)CC2=O)cc1 | 13.6% (inactive)
28 | COc1cccc(C2c3c(oc4ccccc4c3=O)C(=O)N2CCCN2CCOCC2)c1 (centres undefined) | 7.18% (inactive)
29 | CC1CC(=O)Nc2ccccc2N1S(=O)(=O)c1ccc(Br)cc1 (centres undefined) | -1.92% (inactive)
